Assay results from the supplement of paper PMC9177965.
Values joined by “and” are separate entries in the source; they are usually repeats but may differ in a detail not shown here. Equal values may be shown once.

Experiments:
[1] = test system: HT29 RNF43 G659fs (RNF43 659mut, CRISPR-edited); test: cell viability activity relative to DMSO (negative = inhibition); higher = more viable cells (less growth inhibition); details: 5 µM; 96 h
Description: (§1)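 Broad Repurposing Library primary screen at a single dose of 5 uM. HT29 sg-Ctrl and HT29 RNF43 G659fs CRISPR-edited isogenic cells were seeded at 2500 cells/well in 384-well plates in duplicate and treated for 96 h. Viability was read by CellTiter-Glo and reported as % activity relative to DMSO, with MG132 as the positive control (negative = growth inhibition).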

[2] = test system: HT29 sg-Ctrl (RNF43 wildtype); test: as above; details: 5 µM; 96 h
Description: as §1

SMILES	cell viability activity [1]	cell viability activity [2]
O=C(c1cccc(Cl)c1F)N1CCN(Cc2cccc(Nc3nccs3)n2)CC1	-27.7%	-25.6%
Cc1cc(OCc2nnc(SC3CCCC3)n2-c2cccnc2)ccc1-c1ccc(S(C)(=O)=O)cc1	-86.4%	-74.8%
Nc1ccc(F)cc1NC(=O)c1ccc(CNC(=O)/C=C/c2cccnc2)cc1	-39.6%	-64.8%
CCCCCCCCCCCCCCCC[N+](C)(C)C	-84.6%	-74.2%
CCCCCCCCc1ccc(CCC(N)(CO)CO)cc1	-97.8%	-94.1%
CC1(C)CC(=O)c2c(C(F)(F)F)nn(-c3ccc(C(N)=O)c(N[C@H]4CC[C@H](OC(=O)CN)CC4)c3)c2C1	-89.4% and -91.3% and -87.7%	-84.8% and -87.4% and -83.8%
CCCCCCOc1nsnc1C1=CCCN(C)C1	-59.1%	-58.7%
CNC(=O)c1ccccc1Nc1nc(Nc2ccc3c(c2OC)CCC[C@H](N2CCN(CCO)CC2)C3)ncc1Cl	-89.4%	-85.5%
CC(C)(C)c1[nH]cnc1/C=c1\[nH]c(=O)/c(=C/c2ccccc2)[nH]c1=O	-55.7%	-54%
Clc1ccc(CSC(Cn2ccnc2)c2ccc(Cl)cc2Cl)cc1 (stereo unspecified)	-38.7%	-29%
C[C@@H](C(=O)O)c1ccc(-c2ccccc2)c(F)c1	-68.9%	-70.3%
C=CC(=O)Nc1cc2c(Nc3ccc(F)c(Cl)c3)ncnc2cc1C#CC(C)(C)N1CCN(C)CC1	-94.8%	-86.1%
CCCCC(=O)OCC(=O)[C@]1(O)Cc2c(O)c3c(c(O)c2[C@@H](O[C@H]2C[C@H](NC(=O)C(F)(F)F)[C@H](O)[C@H](C)O2)C1)C(=O)c1c(OC)cccc1C3=O	-48.2%	-25.4%
